From PubChem BioAssay AID1159580 (chemical genetic matrix, 2015)
In all, about 5,500 compounds went through this assay and about 2,000 (36%) were called active. Not shown: some 18% with an inconclusive outcome. No stated cut-off is given here; in the data, active means normalized growth mostly below about 0.91 (no sharp cut-off); inconclusive means no clear call, values can overlap the other calls; inactive means mostly above about 0.92. The list shows a part of the results.

Assay: chemical genetic growth profiling, strain panel (AID 1159580);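 further: tested at 20 µM; growth read once vehicle control cultures reached saturation at 30 °C; 1 = growth at the plate median or of vehicle wells; lower values mean less growth of the strain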
Details: S. cerevisiae deletion strains, growth OD

Measured: normalized growth

CCn1cc([N+](=O)[O-])nc1C
inactive: locus YAL013W, strain DEP1, hits give low values 1 | locus YBR229C, strain ROT2, hits give low values 1.02 | locus YDL101C, strain DUN1, hits give low values 1.03 | locus YDR150W, strain NUM1, hits give low values 1.03 | locus YEL061C, strain CIN8, hits give low values 0.981 | locus YGR078C, strain PAC10, hits give low values 1.02 | locus YHR030C, strain SLT2, hits give low values 1.05 | locus YHR087W, strain rtc3, hits give low values 0.975 | locus YJR043C, strain POL32, hits give low values 1.06 | locus YJR075W, strain HOC1, hits give low values 1 | locus YKL190W, strain CNB1, hits give low values 1 | locus YLR039C, strain RIC1, hits give low values 0.987 | locus YLR058C, strain SHM2 (second series), hits give low values 0.998 | locus YLR085C, strain ARP6, hits give low values 0.982 | locus YLR262C, strain YPT6, hits give low values 0.979 | locus YML094W, strain GIM5, hits give low values 0.968 | locus YMR219W, strain ESC1, hits give low values 0.983 | locus YMR263W, strain SAP30, hits give low values 1.01 | locus YNL128W, strain TEP1, hits give low values 1.02 | locus YNL153C, strain GIM3, hits give low values 1.02 | locus YNL298W, strain CLA4 (second series), hits give low values 1 | locus YNL322C, strain KRE1, hits give low values 0.997 | locus YNR030W, strain Alg12, hits give low values 0.976 | locus YPL055C, strain LGE1, hits give low values 1.01 | locus YPL241C, strain CIN2, hits give low values 1.02 | locus YPR135W, strain CTF4, hits give low values 1.05
